# From PubChem BioAssay
# Assay: inhibitors of PAF-induced NFkB signaling in CF airway cells, dose response, cell-based, uHTS hits, panel, cytotoxicity readout (AID 624344)
# Conditions: CF bronchial epithelial cells, PAF-induced NFkB reporter inhibition, with PAF, run 2; at 79 µM (top of the series) unless noted
row,Structure (SMILES),inhibition [%]
1,COc1cc(C2c3cc4c(cc3C(O)C3COC(=O)C23)OCO4)cc(OC)c1OC (configuration not stated),37.3
2,CCOC(=O)c1c(-c2ccccc2)oc2cc(Br)c(O)c(C=O)c12,84.3
3,CCSc1nsc(NC(=O)Nc2cccc(C(C)=O)c2)n1,97
4,COc1cncc(-c2cnc3sc(NCCc4ccccn4)nn23)c1,109
5,C=CCSc1nsc(NC(=O)Nc2cccc(C(C)=O)c2)n1,101
6,Cc1cccc2sc(N(CCCN(C)C)C(=O)CCS(=O)(=O)c3ccccc3)nc12,102
7,O=C(NNc1ccccc1Cl)C(O)(c1cccc(C(F)(F)F)c1)c1cccc(C(F)(F)F)c1,105
8,COc1cc(OC)cc(C(=O)N[C@H](C(=O)Nc2nc3ccccc3[nH]2)C(C)C)c1,80.2
9,C#CCN(C[C@@H]1[C@@H](OC(=O)NC2CC2)[C@@H](OC(=O)NC2CC2)Cn2c(=O)ccc(=O)n21)S(=O)(=O)c1ccc(C)cc1,111
10,C=C1C(=O)[C@]23C[C@H]1CCC2[C@@]1(C)C(C[C@@H]3O)[C@](C)(C(=O)O)CC[C@@H]1O (some centres not stated),104
11,O=C1Nc2ccccc2/C1=C/c1ccnc2ccccc12,111
12,Cc1ccc(NC(=O)Nc2nnc(-c3ccncc3)s2)cc1,114
13,Cc1ccc(CCC(=O)Nc2ncc(Cc3cc(Cl)ccc3Cl)s2)o1,101
14,CC(=O)Oc1c(C(=O)c2nnc(C)o2)c(=O)n(Cc2ccccc2)c2ccccc12,101
15,CC(C)C[C@H]1CNC(=S)N1C[C@H]1CCCN1C[C@H](Cc1ccc(O)cc1)N1C[C@H](Cc2ccc(O)cc2)N(CC2CCCCC2)C1=S,111
16,CN(C)C(=O)c1cccc(-c2cnc3sc(NCc4ccc5c(c4)OCO5)nn23)c1,106
17,C=CCc1cc(S(=O)(=O)c2ccc(O)c(CC=C)c2)ccc1O,99.2
18,COc1ccc(CNc2ncnc3ccccc23)cc1,87
19,COc1cccc2sc(N(CCCN(C)C)C(=O)CCS(=O)(=O)c3ccccc3)nc12,86.9
20,NC(=O)c1sc2nc3c(c(-c4ccccc4)c2c1N)CCC3,104
21,Cc1ncc(CC(=O)n2cc(C(=O)c3cc(Cl)ccc3O)cn2)s1,108
22,O=C(CSc1nc(C2CC2)nc2ccccc12)Nc1cccc(O)c1,79.8
23,COc1ccc(CNC(=O)C(c2ccc(O)cc2)N(Cc2ccco2)C(=O)c2snc(C(N)=O)c2N)cc1 (configuration not stated),104
24,O=[N+]([O-])c1ccc(Oc2ccc(F)cc2Br)c2ccncc12,103
25,COC(=O)c1ccc(NC(=O)c2ccccc2NS(=O)(=O)c2ccccc2)cc1,105
26,CCc1ccc(N(CC)c2ncnc3nc[nH]c23)cc1,99.3
27,CN(C)c1ccnc2sc3c(=O)n(Cc4ccccc4)cnc3c12,97.7
